A short description of experiment [1]: Nuclear factor erythroid 2-related factor 2/antioxidant responsive element (Nrf2/ARE) small molecule agonists: qHTS cell viability counter screen in human keratinocytes (AID 1919968; active = well fitted curve in the direction sought with a large enough effect in the repeat runs; an effect the other way counts as inactive or inconclusive; also: nearly all actives have a fitted effect of over 55% in size). The method in brief:
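After a 5 h attachment period, ARE-reporter keratinocytes were dosed with compounds in DMSO and then cultured 23 h at 37 C. Cell viability came from CellTiter-Fluor signal read after a further 1 h.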
On the technique in general: Quantitative high-throughput screening tests each substance at several concentrations.

The nature of experiment [2]: Nuclear factor erythroid 2-related factor 2/antioxidant responsive element (Nrf2/ARE) small molecule agonists: luciferase reporter gene qHTS assay in human keratinocytes (AID 1919969). Also: nearly all actives have a fitted effect of over 35% in size. Also: potency is read from the fitted curve at half-maximal effect. In general terms: A reporter such as luciferase makes a cellular process visible.
In experiment [3] the target is Gonadotropin-releasing hormone receptor (Homo sapiens) (UniProt P30968). Nature of the experiment: Human gonadotropin-releasing hormone receptor (GnRHR) small molecule agonists, calcium flux assay in GnRHR-HEK293 cells (AID 1920063). Also: nearly all actives have a fitted effect of over 35% in size. The method in brief:
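We seeded human GnRHR-expressing HEK293 cells for 18 hours, loaded them with calcium dye for an hour at 37 C, added test compounds, and recorded fluorescence intensity kinetically for three minutes.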

Experiment [4] concerns the target KiSS-1 receptor (Homo sapiens) (UniProt Q969F8). Nature of the experiment: Human kisspeptin (KISS1R) small molecule agonists, calcium flux assay in KISS1R-HEK293 cells (AID 1920064; active = well fitted curve in the direction sought with a large enough effect in the repeat runs; an effect the other way counts as inactive or inconclusive). Put shortly: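 Kinetic calcium assay, 1 s sampling over 3 min at Ex/Em 480/540, in HEK293 cells engineered with human KISS1R; compounds delivered in DMSO after 1 h dye loading.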
Experiment [5] can be described thus: G protein-coupled receptor (GPCR) small molecule agonists, calcium flux assay: HEK293 wild type cell line counter screen (AID 1920065). The method in brief:
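Calcium-sensitive dye, loaded 1 h at 37 C into cells cultured 18 h, reports compound-evoked calcium release as fluorescence (Ex/Em 480/540), measured over 3 min. Agonist mode; 15-point titrations, triplicate.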
(Calcium assays in cells follow changes in intracellular calcium, usually with a dye or a luminescent sensor.)

The nature of experiment [6]: p53 small molecule agonists, cell-based qHTS assay with human liver microsomes (AID 1963577). Also: potency is read from the fitted curve at half-maximal effect.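 As to activation: p53 response element beta-lactamase reporter cells with liver microsomes plus NADPH.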 The method in brief: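 16 h, 37 C exposure of p53RE-bla cells to compounds with human liver microsomes and NADPH (0.5 mg/mL final each); detection via LiveBLAzer mixture, 2 h dark at room temperature.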
Experiment [7] can be described thus: p53 small molecule agonists, cell-based qHTS assay with human liver microsomes: qHTS cell viability counter screen (AID 1963579). Also: nearly all actives have a fitted effect of over 45% in size. The method in brief: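 In this multiplexed counter screen, the reporter plates were subsequently treated with CellTiter-Glo so that cell viability, reflected by luminescence, could be recorded for p53RE-bla cells dosed 16 h with compounds under microsomal activation (HLM and NADPH).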

Experiment [8] is described as follows: p53 small molecule agonists, cell-based qHTS assay with rat liver microsomes: qHTS cell viability counter screen (AID 1963580). Also: nearly all actives have a fitted effect of over 45% in size. The method in brief: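 Viability is assessed in parallel with the p53 reporter read: HCT-116 p53RE-bla cells receive compounds plus rat microsomes and NADPH (0.5 mg/mL final apiece), incubate 16 h at 37 C, and then CellTiter-Glo luminescence is recorded.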

Experiment [9] in a line: p53 small molecule agonists, cell-based qHTS assay: qHTS cell viability counter screen (AID 1963581). Also: nearly all actives have a fitted effect of over 45% in size. The method in brief: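 Following 5 h attachment, HCT-116 p53RE-bla cells took up compound for 16 h at 37 C; the reporter was read with B/G FRET substrate (2 h RT), and viability then via CellTiter-Glo ATP luminescence.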
A short description of experiment [10]: p53 small molecule agonists, cell-based qHTS assay (AID 1963582; active = well fitted activation curve with a large enough effect in the signal ratio in the repeat runs, not every such curve was filed as active; the % refers to the signal ratio). Put shortly:
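In this cell-based concentration-response screen, a p53 response element drives beta-lactamase; cells received DMSO-borne compounds after 5 h culture and were incubated a further 16 h before FRET substrate development.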

The target of experiment [11] is 5-hydroxytryptamine receptor 2A (Homo sapiens) (UniProt P28223). Nature of the experiment: 5-hydroxytryptamine receptor 2A (HTR2A) small molecule antagonists, cell-based qHTS assay (AID 1963586). Also: nearly all actives have a fitted effect of over 45% in size. Also: potency is read from the fitted curve at half-maximal effect. The method in brief:
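Antagonist-mode intracellular calcium assay: DOI (4 nM) added after 5 min compound pre-incubation at room temperature to dye-loaded HTR2A-CHO cells. Fluorescence followed for 3 min, sampled every second.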

For experiment [12] the target is unchanged. The experiment in a line: 5-hydroxytryptamine receptor 2A (HTR2A) small molecule agonists, cell-based qHTS assay (AID 1963587). Also: nearly all actives have a fitted effect of over 30% in size. The method in brief: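 CHO cells stably expressing human HTR2A, plated 18 h, loaded with calcium dye 1 h at 37 C. Agonist mode: compounds added and intracellular calcium fluorescence recorded kinetically for 2 min at 1 sec intervals.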

The target of experiment [13] is Muscarinic acetylcholine receptor M1 (Homo sapiens) (UniProt P11229). The experiment in a line: Cholinergic receptor muscarinic 1 (CHRM1) small molecule antagonists, cell-based qHTS assay (AID 1963588). Also: nearly all actives have a fitted effect of over 40% in size. Put shortly:
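CHRM1-CHO calcium-flux assay, antagonist mode. Cells were seeded 18 h, dye-loaded 1 h at 37 C and given compound for 5 min at RT, then acetylcholine was added at 50nM. FDSS fluorescence was read 3 min; 15 concentrations, three runs.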

The target is the same in experiment [14]. The experiment in a line: Cholinergic receptor muscarinic 1 (CHRM1) small molecule agonists, cell-based qHTS assay (AID 1963589). Also: nearly all actives have a fitted effect of over 35% in size. Put shortly:
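Measures agonist-induced intracellular calcium rise. Stable human CHRM1 CHO line, 1 h dye load at 37 C, compounds from DMSO, kinetic fluorescence read.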

Experiment [15] can be described thus: cAMP Responsive Elements (CRE) small molecule agonists, cell-based qHTS assay (AID 1963590). Put shortly: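 A CRE-responsive beta-lactamase reporter in HEK 293T cells was used. Treatment ran 3 h at 37 C; detection used LiveBLAzer B/G FRET substrate for 2 h at room temperature.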
The nature of experiment [16]: cAMP Responsive Elements (CRE) small molecule antagonists, cell-based qHTS assay (AID 1963591; active = well fitted inhibition curve with a large enough effect in the signal ratio in the repeat runs, not every such curve was filed as active; the % refers to the signal ratio). The method in brief:
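HEK293T cells carrying a CRE-driven beta-lactamase reporter receive compound and NKH477 (0.25 uM final) for 3 h. Fluorescence from LiveBLAzer B/G FRET substrate is read after 2 h at room temperature.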

The target in experiment [17] is Beta-2 adrenergic receptor (Homo sapiens) (UniProt P07550). The experiment in a line: Adrenergic beta2 receptor (ADRB2) small molecule antagonists, cell-based qHTS assay (AID 1963592). Also: series mostly up to about 92 µM; nearly all actives have a fitted effect of over 50% in size. The method in brief:
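Cells (CHO, stable ADRB2 overexpression) incubated 18-20hr at 37C; compounds added from DMSO; agonist mix (1nM isoproterenol, 100uM IBMX, 25uM Ro-20-1724) added; 0.5hr RT; d2-cAMP and anti-cAMP-cryptate added; 1hr RT; 665/615 nm read.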

The target in experiment [18] is D(2) dopamine receptor (Homo sapiens) (UniProt P14416). The experiment in a line: Dopamine D2 receptor (DRD2) small molecule agonists, cell-based qHTS assay (AID 1963594). Also: nearly all actives have a fitted effect of over 35% in size. Put shortly:
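HEK293 cells stably expressing human DRD2, pre-treated with PDE inhibitor Ro20-1724 (0.1 mM final) and compound 10 min at room temperature, then stimulated with NKH477 (200nM […]) for 30 min. cAMP read by HTRF (665/620 nm).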

The target is the same in experiment [19]. Nature of the experiment: Dopamine D2 receptor (DRD2) small molecule antagonists, cell-based qHTS assay (AID 1963595; active = well fitted inhibition curve with a large enough effect in the signal ratio in the repeat runs, with a control signal flat; the % refers to the signal ratio). Put shortly:
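Antagonism was scored as restored cAMP in HEK293-DRD2 cells. These cells were stimulated with 200 nM NKH477 and 12 nM quinpirole for 30 min at room temperature, in the presence of 0.1 mM Ro20-1724.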

Experiment [20] is described as follows: p53 small molecule agonists, cell-based qHTS assay with rat liver microsomes (AID 1963578). Put shortly:
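With rat liver microsomes and NADPH present (0.5 mg/mL final each), p53RE-bla cells are treated with compound for 16 h at 37 C. LiveBLAzer detection mixture is then applied for 2 h at room temperature in the dark.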

Unmarked numbers belong to inactive results. Inconclusive results are not listed. The source made the active and inactive calls. Unless noted, calls follow the shape of the full dose curve.

Chain of Gonadotropin-releasing hormone receptor (Homo sapiens) (P30968 whole entry, looked up): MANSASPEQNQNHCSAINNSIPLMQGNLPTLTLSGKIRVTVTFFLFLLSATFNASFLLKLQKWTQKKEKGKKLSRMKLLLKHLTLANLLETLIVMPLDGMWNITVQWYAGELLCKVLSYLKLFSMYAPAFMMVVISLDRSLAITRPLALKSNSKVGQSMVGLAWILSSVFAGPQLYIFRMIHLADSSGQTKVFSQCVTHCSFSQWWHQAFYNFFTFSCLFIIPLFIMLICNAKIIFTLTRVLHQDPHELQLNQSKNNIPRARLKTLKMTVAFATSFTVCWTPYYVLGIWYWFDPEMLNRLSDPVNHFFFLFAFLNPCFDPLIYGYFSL
Chain of Muscarinic acetylcholine receptor M1 (Homo sapiens) (P11229 whole entry, looked up): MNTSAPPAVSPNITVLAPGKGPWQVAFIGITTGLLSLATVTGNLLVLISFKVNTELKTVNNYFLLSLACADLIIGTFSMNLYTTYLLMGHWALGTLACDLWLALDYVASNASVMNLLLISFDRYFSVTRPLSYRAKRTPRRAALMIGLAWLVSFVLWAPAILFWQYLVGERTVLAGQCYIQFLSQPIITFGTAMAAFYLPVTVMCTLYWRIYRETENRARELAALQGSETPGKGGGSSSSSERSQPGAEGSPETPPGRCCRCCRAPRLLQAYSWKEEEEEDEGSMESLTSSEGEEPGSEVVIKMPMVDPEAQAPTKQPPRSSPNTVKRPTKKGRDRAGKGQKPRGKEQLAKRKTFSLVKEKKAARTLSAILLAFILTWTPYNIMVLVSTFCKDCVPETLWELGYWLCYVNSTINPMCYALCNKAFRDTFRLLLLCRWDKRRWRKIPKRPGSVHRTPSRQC
Chain of 5-hydroxytryptamine receptor 2A (Homo sapiens) (P28223 whole entry, looked up): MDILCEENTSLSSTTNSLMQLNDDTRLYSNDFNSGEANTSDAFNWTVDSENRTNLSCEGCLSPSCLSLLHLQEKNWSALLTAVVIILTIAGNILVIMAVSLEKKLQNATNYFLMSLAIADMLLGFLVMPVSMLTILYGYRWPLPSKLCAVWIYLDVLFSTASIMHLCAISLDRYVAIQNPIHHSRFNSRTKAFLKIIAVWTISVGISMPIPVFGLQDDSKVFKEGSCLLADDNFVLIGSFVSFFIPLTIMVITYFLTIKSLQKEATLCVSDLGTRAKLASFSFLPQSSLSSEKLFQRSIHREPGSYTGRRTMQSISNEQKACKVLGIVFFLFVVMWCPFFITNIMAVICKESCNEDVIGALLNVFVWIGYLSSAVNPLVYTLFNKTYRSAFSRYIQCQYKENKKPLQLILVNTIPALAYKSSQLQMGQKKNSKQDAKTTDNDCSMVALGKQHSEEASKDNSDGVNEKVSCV
Chain of Beta-2 adrenergic receptor (Homo sapiens) (P07550 whole entry, looked up): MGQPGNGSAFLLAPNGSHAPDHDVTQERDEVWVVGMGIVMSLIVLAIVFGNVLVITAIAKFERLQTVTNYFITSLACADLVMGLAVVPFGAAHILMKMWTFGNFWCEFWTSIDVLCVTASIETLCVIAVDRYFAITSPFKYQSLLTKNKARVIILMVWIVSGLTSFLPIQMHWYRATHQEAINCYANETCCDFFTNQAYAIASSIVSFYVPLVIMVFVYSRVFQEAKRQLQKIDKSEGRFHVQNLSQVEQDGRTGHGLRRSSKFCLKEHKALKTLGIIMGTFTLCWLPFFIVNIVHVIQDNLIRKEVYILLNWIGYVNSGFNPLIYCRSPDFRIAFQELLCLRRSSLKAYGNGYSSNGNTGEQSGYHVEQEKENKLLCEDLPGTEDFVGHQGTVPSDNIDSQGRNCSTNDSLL
Chain of KiSS-1 receptor (Homo sapiens) (Q969F8 whole entry, looked up): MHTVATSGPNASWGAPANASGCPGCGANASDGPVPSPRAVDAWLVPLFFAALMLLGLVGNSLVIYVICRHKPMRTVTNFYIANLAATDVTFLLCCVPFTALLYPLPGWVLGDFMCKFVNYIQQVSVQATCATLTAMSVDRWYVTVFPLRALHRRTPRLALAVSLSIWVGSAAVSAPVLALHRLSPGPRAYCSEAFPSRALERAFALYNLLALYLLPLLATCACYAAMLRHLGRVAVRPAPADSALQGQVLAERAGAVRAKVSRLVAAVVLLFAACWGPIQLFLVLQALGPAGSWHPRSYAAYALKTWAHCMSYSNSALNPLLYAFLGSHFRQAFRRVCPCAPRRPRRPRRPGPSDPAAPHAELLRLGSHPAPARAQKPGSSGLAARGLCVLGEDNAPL
Chain of D(2) dopamine receptor (Homo sapiens) (P14416 whole entry, looked up): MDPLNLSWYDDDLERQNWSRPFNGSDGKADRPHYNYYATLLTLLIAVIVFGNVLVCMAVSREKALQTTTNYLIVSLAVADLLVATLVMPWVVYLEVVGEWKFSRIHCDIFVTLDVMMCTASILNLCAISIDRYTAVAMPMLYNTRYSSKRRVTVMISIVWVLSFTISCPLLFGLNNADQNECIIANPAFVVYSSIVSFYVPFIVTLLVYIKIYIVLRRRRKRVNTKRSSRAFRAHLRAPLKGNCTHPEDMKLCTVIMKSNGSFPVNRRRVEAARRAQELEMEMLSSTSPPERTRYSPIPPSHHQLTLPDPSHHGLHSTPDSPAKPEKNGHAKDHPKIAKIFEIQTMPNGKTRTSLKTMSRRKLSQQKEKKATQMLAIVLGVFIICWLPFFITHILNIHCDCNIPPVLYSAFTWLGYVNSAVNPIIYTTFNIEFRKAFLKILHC

Turning to `C=C(Cl)CSC(=S)N(CC)CC`, the Potency entry in experiment [1], in experiment [3], in experiment [4], in experiment [5], in experiment [6] and in experiment [7] was “inactive” in each case. Moreover, the Potency result in experiment [8], in experiment [9], in [10], in experiment [11], in experiment [12] and in experiment [13] was “inactive” each time. Also, the Potency result in experiment [14], in experiment [15], in [16], in [17], in experiment [18] and in experiment [19] was “inactive” throughout. In addition, the Potency in experiment [2] was 66.8 µM (active).
Turning to `CN(C)C(=O)Nc1cccc(OC(=O)NC(C)(C)C)c1`, the Potency result in experiment [1], in experiment [2], in [3], in experiment [4], in experiment [5] and in experiment [6] was “inactive” in each case. Besides, the Potency result in [7], in [8], in experiment [10], in experiment [11], in [12] and in experiment [14] was “inactive” in each case. The Potency entry in experiment [15], in experiment [16], in experiment [17], in experiment [18] and in experiment [19] was “inactive” each time.
As to `COP(N)(=S)Oc1ccccc1C(=O)OC(C)C` (stereo not given), the Potency entry in experiment [1], in experiment [2], in experiment [3], in [4], in experiment [5] and in [7] was “inactive” in each case. The Potency entry in experiment [9], in [10], in [12], in [13], in experiment [15] and in [17] was “inactive” each time. The Potency entry in experiment [18] and in [19] was “inactive” in each case. In addition, the Potency in experiment [6] was 18.2 µM (active).
`CC(C)(C)c1ccc(OP(=O)(Oc2ccccc2)Oc2ccccc2)cc1`: the Potency result in [1], in [2], in experiment [3], in [4], in experiment [5] and in experiment [6] was “inactive” in each case. In addition, the Potency entry in [9], in experiment [10], in experiment [12], in experiment [13], in experiment [14] and in [15] was “inactive” in each case. The Potency result in [16], in experiment [17], in experiment [18] and in [19] was “inactive” each time. Besides, the Potency in [11] was 8.45 µM (active).
For the molecule `O=C(Cc1ccccc1)OCCc1ccccc1`, the Potency result in experiment [1], in experiment [2], in [3], in experiment [4], in experiment [5] and in [6] was “inactive” each time. The Potency entry in experiment [8], in [9], in [10], in experiment [12], in experiment [14] and in [15] was “inactive” each time. For the same molecule, the Potency entry in experiment [16], in experiment [18] and in experiment [19] was “inactive” each time.
With `C=CC(=O)OCCN(C)C`, the Potency entry in [1], in experiment [2], in experiment [3], in experiment [4], in experiment [5] and in experiment [6] was “inactive” in each case. Also, the Potency entry in experiment [7], in [8], in experiment [9], in experiment [10], in [12] and in [13] was “inactive” throughout. In addition, the Potency result in experiment [14], in experiment [15], in experiment [16], in [17], in experiment [18] and in experiment [19] was “inactive” each time.
Take `COP(=O)(OC)O/C(=C\Cl)c1cc(Cl)c(Cl)cc1Cl`: the Potency entry in experiment [1], in experiment [3], in experiment [4], in [5], in experiment [8] and in experiment [10] was “inactive” each time. For the same molecule, the Potency result in [11], in experiment [12], in experiment [13], in experiment [14], in experiment [15] and in experiment [17] was “inactive” throughout. The Potency result in experiment [18] and in experiment [19] was “inactive” in each case. The Potency in [2] was 68.6 µM (active); in experiment [6] it was 40.8 µM (active).
With `CCOc1cc(OP(=S)(OC)OC)nc(CC)n1`, the Potency result in experiment [1], in [2], in experiment [3], in experiment [4], in experiment [5] and in experiment [20] was “inactive” throughout. Moreover, the Potency entry in experiment [7], in [8], in [9], in experiment [10], in [11] and in experiment [12] was “inactive” in each case. Moreover, the Potency entry in [13], in experiment [14], in [15], in experiment [16], in experiment [17] and in [19] was “inactive” in each case.

Source of the values: PubChem BioAssay (Tox21).
